Results reported in PubChem BioAssay AID2813 (NMMLSC, 2010).
“And” between values parts separate entries of the source, which are not always exact repeats. Equal entries are not always repeated. The whole screen tested about 1,300 compounds, of which about 20 (2%) were called active. No stated cut-off is given here; in the data, active means inhibition above about 40%; inactive means the rest. Only a sample is shown.

Biological target: Integrin alpha-4 (Homo sapiens) (UniProt P13612)
Assay: VLA-4 modulation in picked hits – cell-based, cherry-picked plates, U937, HUTS-21 LIBS antibody, confirmation (AID 2813);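 further: 0% = ligand without compound and 100% = no ligand background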
Conditions: U937 cells, HUTS-21 LIBS mAb binding, flow cytometry; at 6.7 µM; hits give high values; LDV ligand present at threefold Kd

Integrin alpha-4 (Homo sapiens), sequence (P13612 whole entry, looked up): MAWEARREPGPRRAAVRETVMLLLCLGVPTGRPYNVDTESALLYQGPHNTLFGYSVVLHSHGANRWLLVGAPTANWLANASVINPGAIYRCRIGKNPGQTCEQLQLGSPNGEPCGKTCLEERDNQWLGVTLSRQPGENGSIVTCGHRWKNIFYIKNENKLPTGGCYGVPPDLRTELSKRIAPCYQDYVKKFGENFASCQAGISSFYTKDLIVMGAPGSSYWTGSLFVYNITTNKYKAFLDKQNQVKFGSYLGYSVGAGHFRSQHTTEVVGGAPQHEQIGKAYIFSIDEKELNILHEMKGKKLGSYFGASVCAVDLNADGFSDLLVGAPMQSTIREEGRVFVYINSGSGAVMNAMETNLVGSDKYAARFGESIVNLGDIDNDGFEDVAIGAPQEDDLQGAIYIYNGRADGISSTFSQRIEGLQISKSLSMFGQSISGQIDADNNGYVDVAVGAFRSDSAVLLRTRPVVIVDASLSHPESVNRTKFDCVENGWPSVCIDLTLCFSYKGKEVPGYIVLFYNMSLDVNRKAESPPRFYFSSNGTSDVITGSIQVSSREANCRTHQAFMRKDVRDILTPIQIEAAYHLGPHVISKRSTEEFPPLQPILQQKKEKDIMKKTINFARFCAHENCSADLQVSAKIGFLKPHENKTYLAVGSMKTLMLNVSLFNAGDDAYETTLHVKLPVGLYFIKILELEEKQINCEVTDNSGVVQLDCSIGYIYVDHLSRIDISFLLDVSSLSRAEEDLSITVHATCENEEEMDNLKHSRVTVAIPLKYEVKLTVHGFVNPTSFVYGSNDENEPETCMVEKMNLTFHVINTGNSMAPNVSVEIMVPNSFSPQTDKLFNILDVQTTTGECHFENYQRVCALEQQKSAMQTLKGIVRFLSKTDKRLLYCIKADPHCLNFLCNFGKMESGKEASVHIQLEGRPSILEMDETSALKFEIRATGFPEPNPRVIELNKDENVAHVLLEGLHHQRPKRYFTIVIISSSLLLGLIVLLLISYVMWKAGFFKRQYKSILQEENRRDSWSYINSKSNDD

inhibition, inactive:
COc1ccc(C(=O)N2CCC(C(=O)Nc3cccc(C)c3)CC2)cc1OC -6.72%, Cc1ccc(NC(=O)OCc2cncs2)cc1 11.7%, CC1(C)SC2C(NC(=O)COc3ccccc3)C(=O)N2C1C(=O)O (stereo not given) 4.42%, COC(=O)[C@]1(Cc2ccccc2)N[C@H](CN(C)S(=O)(=O)c2ccc(OC(F)(F)F)cc2)[C@@H]2C(=O)N(Cc3ccccc3)C(=O)[C@@H]21 -5.51%, CSc1nc(-c2ccco2)nn1C(=O)CCc1ccccc1 9.03%, Cc1cccc(NS(=O)(=O)c2ccc(C)c(C(N)=O)c2)c1 0.43%, CC1(C(=O)NCCc2c[nH]c3ccccc23)C=CC2(CCCCC2)N1C(=O)c1ccccc1 (stereo not given) 5.58%, CCCOc1ccc(N2C(=O)CC(N(CCc3ccc(S(N)(=O)=O)cc3)C(C)=O)C2=O)cc1 (stereo not given) -1.15%, CC(=O)NC12CC3CC(C1)CC(C(=O)N1CCN(S(=O)(=O)c4cccs4)CC1)(C3)C2 -0.75%, Cc1nn(CC(=O)Nc2ccc(C#N)cc2)c(C)c1[N+](=O)[O-] -11.4%, Nc1ccc(Cl)c(S(=O)(=O)Nc2ccccc2Cl)c1 -5.79%, O=C1Cc2cc(S(=O)(=O)Nc3cccc(F)c3)ccc2N1 -8.24%, CC(OC(=O)c1c(F)cccc1F)C(=O)NCCC1=CCCCC1 (stereo not given) 1.98%, O=C(Nc1cccc(S(=O)(=O)Nc2ccc(Cl)cc2)c1)c1ccc2c(c1)OCCO2 -8.53%, Cc1cc(C)n(CC(O)CN(c2ccccc2)S(=O)(=O)c2ccc3ccccc3c2)n1 (stereo not given) 11.9%, CC/C(O)=C1\C(=O)CC(C)(C)CC1=NCCc1nc2ccccc2[nH]1 -5.52%, CC(=O)c1cccc(NC(=O)C2CCN(C(=O)c3ccccc3Cl)CC2)c1 5.38%, COC(=O)c1c(NC(=O)c2c(Cl)cnn2C)sc(C)c1C -13.4%, CCn1c(SCC(=O)Nc2nc(C)cs2)nnc1C(C)NC(=O)c1ccccc1 (stereo not given) 0.62% and 0%, Cc1ccc(S(=O)(=O)N2[C@@H](c3ccc(Br)cc3)C(C(=O)O)=C[C@H]2CC2CCCC2)cc1 4.02%, Cc1cc(C)cc(C(=O)NCC(=O)OCC(=O)N2CCCCC2)c1 13.7%, Cc1ccnc(NC(=O)c2ccco2)n1 -3.54%, S=C(Nc1cccnc1)Nc1ccccn1 -4.45%, COc1cccc(-c2cccc(NC(=O)C3CCN(C4CCC4)CC3)c2)c1 3.49%, COc1cccc(N2CCN(C3CC(=O)N(c4ccc(Cl)cc4)C3=O)CC2)c1 (stereo not given) 3.08%, CCOC(=O)N1CCN(S(=O)(=O)c2ccc3c(c2)C(C)C(=O)N3)CC1 (stereo not given) 0.62%, CCOC(=O)C1CCCN(S(=O)(=O)c2ccc3c(c2)C(C)(C)C(=O)N3C)C1 (stereo not given) 0.62%, CC(=O)c1ccc(N2CCN(S(=O)(=O)c3ccc4c(c3)CC(=O)N4C)CC2)cc1 -9.51%, O=C(CN1CCC(NC(=O)Nc2ccccc2)CC1)Nc1cccc([N+](=O)[O-])c1 1.64%, Cc1cnc(NC(=O)C2CCCC2)s1 -4.15%, Cc1ccc(S(=O)(=O)N2[C@@H](c3cccc4ccccc34)C(C(=O)O)=C[C@H]2C(C)(C)C)cc1 1.98%, CCCN(CC1COc2ccccc2O1)C(=S)Nc1ccc(C)cc1 (stereo not given) -14.3%, COCCNC(=O)Cn1cc2c(n1)CCCCC2 3.34%, CC(C)(C)NC(=O)NC(=O)COC(=O)Cn1c(C(F)(F)F)nc2ccccc21 -13.5%, COc1ccccc1NC(=O)c1cc(Cl)nnc1Cl 0%, COC(=O)N/N=C/c1c[n+]([O-])c2ccccc2[n+]1[O-] 1.64%, COc1cccc(-c2sc3ccc(OC)cc3c2-c2ccc(OCCN3CCCCC3)cc2)c1 3.49%, CCc1ccc2c(c1)C1(NN=C(c3ccccc3)S1)C(=O)N2 (stereo not given) 2.06%, Cc1cc(C(=O)OCC(=O)Nc2ccc(F)c(F)c2)c(C)o1 0%, CCNC(=S)NNC(=O)Cc1ccccc1 -5.51%, CCOC(=O)C1(S(=O)(=O)c2ccccc2)CCN(Cc2ccccc2)CC1 1.76%, COCCOC(=O)C1=C(C)Nc2nc(C)nn2C1c1ccccc1 (stereo not given) 3.82%, CCCOc1ccccc1C1CC(=O)Nc2cc3c(cc21)OCO3 (stereo not given) 37.9%, Cc1cc(C(=O)OCC(=O)NCc2ccco2)c(C)n1-c1ccccc1 24.9%, CCc1nnc(NC(=O)[C@@H](NC(=O)c2cccc(C)c2)C(C)C)s1 3.73%, O=C(Nn1c(-c2ccccc2)nc2ccccc2c1=O)c1ccc([N+](=O)[O-])cc1 -13.4%, CC(C)N(Cc1ccccc1)C(=S)Nc1ccc(OC(F)F)cc1 -7.72%, Cc1cnc(NC(=O)CSc2nnc(C)s2)s1 -0.75%, CCOc1ccc(N(CC(=O)Nc2ccccc2F)S(=O)(=O)c2c(C)[nH]c(=O)[nH]c2=O)cc1 5.58%, COc1ccccc1C1CC(=O)n2c(nc(-c3ccccc3)c2-c2ccccc2)S1 (stereo not given) -0.36%, COc1ccc(-c2sc3ccccc3c2-c2ccc(OCCN3CCOCC3)cc2)cc1 7.43%, CCOC(=O)C1(S(=O)(=O)c2ccc(Cl)cc2)CCN(Cc2ccccc2)CC1 5.07%, CC(=O)c1ccc(NC(=O)Cn2c(=O)oc3ccccc32)cc1 2.42%, CCOC(=O)c1ccc(N2C(=O)CC(N3CC(C)OC(C)C3)C2=O)cc1 (stereo not given) 5.58% and 0%, Cc1cc(C)cc(OCC(=O)NCc2cc(C)nc3ccccc23)c1 -0.36%, NC(=O)Cn1c(=O)oc2ccccc21 -9.51%, Cc1c(CN2CCC(CO)(CCOc3ccccc3)CC2)[nH]c2ccc(Cl)cc12 22.3%, CCC(C)(C)NC(=O)c1cc([N+](=O)[O-])ccc1N1CCCCC1 -9.35%, O=C(CN1CCN(c2ncccn2)CC1)Nc1ccccc1C(F)(F)F 4.55%, Cc1ccccc1OCCC(=O)OCC(=O)NC(C)c1ccccc1 (stereo not given) 9.45%, CC(=O)N1CCc2cc(S(=O)(=O)Nc3ccccc3N3CCN(C)CC3)ccc21 1.98%, Cc1nn(Cc2ccc(Cl)c(Cl)c2)c(C)c1NC(=O)c1cc(C2CC2)on1 -4.2%, COc1ccc2sc(-c3ccccc3OC)c(-c3ccc(OCCN4CCCC4)cc3)c2c1 -4.83%, O=C(Cn1c(NCCO)nc2ccccc21)c1ccc(Cl)cc1Cl 8.37%, Cc1ccc(/C=C/C(=O)OCC(=O)NCc2ccc(Cl)cc2)o1 -0.23%
